Reference: PubChem BioAssay (EPA / NIEHS)
“And” between values parts separate entries of the source, which are not always exact repeats. Equal entries are not always repeated. Inconclusive results are not listed. The source made the active and inactive calls. The calls were made as follows: active = hit-call score of the fitted dose curve at least 0.9, where 1 is the maximum; inconclusive = response in the unintended direction; inactive = score below 0.9.

target: Androgen Receptor/SRC-1 Co-activator, AR (gene 367) (UniProt P10275); test: OT_AR_ARSRC1_0960: Odyssey Thera (OT) 16-hour HEK293T Protein-Complementation Assay for Androgen Receptor/SRC-1 Co-activator (AID 2283353);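 also: actives raise the signal above DMSO so potency reflects increased AR and SRC-1 complex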
In short: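 HEK293T cells stably expressing AR and SRC-1 fused to Venus YFP fragments, imaged 16 h after dosing. Nuclear/cytoplasmic fluorescence ratio at 488 nm from at least 400 cells per image; gain of signal relative to DMSO.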

Chain of Androgen Receptor/SRC-1 Co-activator, AR (gene 367) (P10275 whole entry, looked up, the tested form may be a part): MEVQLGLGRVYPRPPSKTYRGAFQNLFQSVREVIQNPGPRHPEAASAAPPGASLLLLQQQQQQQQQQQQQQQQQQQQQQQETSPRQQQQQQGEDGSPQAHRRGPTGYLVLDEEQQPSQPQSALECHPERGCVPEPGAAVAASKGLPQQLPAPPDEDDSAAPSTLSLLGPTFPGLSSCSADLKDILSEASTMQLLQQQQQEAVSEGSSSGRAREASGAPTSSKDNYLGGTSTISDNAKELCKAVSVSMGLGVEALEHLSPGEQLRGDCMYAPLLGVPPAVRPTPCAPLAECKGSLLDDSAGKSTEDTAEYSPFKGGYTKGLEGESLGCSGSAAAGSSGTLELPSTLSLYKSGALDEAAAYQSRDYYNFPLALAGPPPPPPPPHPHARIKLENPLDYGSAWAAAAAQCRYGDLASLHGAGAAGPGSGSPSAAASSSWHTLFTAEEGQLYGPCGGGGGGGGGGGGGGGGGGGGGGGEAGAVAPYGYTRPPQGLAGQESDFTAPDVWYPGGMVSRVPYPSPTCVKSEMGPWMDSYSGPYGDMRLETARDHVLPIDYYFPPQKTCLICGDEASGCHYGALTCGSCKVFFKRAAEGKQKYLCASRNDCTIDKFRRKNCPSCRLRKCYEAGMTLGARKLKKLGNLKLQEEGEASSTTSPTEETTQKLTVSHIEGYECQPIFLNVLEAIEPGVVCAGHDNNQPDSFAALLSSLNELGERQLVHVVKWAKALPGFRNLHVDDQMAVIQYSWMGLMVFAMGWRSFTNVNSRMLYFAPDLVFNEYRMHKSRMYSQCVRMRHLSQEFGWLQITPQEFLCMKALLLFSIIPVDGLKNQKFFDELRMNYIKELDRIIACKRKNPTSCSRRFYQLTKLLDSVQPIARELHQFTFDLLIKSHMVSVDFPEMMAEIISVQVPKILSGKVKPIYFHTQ

Row | Structure (SMILES) | outcome
1 | COCCl | inactive
2 | O=C(O)COc1cc(Cl)c(Cl)cc1Cl | inactive
3 | C=CC(Cl)CCl (centres undefined) | inactive
4 | Cc1cc(Cl)ccc1OCCCC(=O)O | inactive
5 | O=C(N[C@H]1CN2CCC1CC2)c1ccc2c(c1)OCCO2 | inactive

target: Androgen Receptor/SRC-1 Co-activator, AR (gene 367) (UniProt P10275); test: OT_AR_ARSRC1_0480: Odyssey Thera (OT) 8-hour HEK293T Protein-Complementation Assay for Androgen Receptor/SRC-1 Co-activator (AID 2283354);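 also: hits raise the complementation signal above DMSO so AC50 marks enhancers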
In short: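 HEK293T cells stably expressing AR and SRC-1 fused to split Venus YFP fragments via (Gly4Ser)2 linkers were read 8 h after compound dosing. Complementation was imaged at 488 and 635nm, and nuclear/cytoplasmic fluorescence ratio (488nm) was taken over ≥400 cells; gain-of-signal versus DMSO.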

Row | Structure (SMILES) | outcome
6 | O=C(O)COc1cc(Cl)c(Cl)cc1Cl | inactive
7 | C=CC(Cl)CCl (centres undefined) | inactive
8 | Cc1cc(Cl)ccc1OCCCC(=O)O | inactive
9 | O=C(N[C@H]1CN2CCC1CC2)c1ccc2c(c1)OCCO2 | inactive

target: rat Mineralocorticoid Receptor (MR), Nr3c2 (gene 25672) (UniProt P22199); test: NVS_NR_rMR: NovaScreen (NVS) Nuclear Receptor Binding Assay for rat Mineralocorticoid Receptor (MR) (AID 2283355)
In short: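 Cell-free radioligand binding to MR in adrenalectomized rat brain supernatant, scintillation counted 24 h after dosing. Loss of signal versus DMSO baseline marks displacement. Primary screen in duplicate at 25 uM; actives retested as concentration series.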

Chain of rat Mineralocorticoid Receptor (MR), Nr3c2 (gene 25672) (P22199 whole entry, looked up): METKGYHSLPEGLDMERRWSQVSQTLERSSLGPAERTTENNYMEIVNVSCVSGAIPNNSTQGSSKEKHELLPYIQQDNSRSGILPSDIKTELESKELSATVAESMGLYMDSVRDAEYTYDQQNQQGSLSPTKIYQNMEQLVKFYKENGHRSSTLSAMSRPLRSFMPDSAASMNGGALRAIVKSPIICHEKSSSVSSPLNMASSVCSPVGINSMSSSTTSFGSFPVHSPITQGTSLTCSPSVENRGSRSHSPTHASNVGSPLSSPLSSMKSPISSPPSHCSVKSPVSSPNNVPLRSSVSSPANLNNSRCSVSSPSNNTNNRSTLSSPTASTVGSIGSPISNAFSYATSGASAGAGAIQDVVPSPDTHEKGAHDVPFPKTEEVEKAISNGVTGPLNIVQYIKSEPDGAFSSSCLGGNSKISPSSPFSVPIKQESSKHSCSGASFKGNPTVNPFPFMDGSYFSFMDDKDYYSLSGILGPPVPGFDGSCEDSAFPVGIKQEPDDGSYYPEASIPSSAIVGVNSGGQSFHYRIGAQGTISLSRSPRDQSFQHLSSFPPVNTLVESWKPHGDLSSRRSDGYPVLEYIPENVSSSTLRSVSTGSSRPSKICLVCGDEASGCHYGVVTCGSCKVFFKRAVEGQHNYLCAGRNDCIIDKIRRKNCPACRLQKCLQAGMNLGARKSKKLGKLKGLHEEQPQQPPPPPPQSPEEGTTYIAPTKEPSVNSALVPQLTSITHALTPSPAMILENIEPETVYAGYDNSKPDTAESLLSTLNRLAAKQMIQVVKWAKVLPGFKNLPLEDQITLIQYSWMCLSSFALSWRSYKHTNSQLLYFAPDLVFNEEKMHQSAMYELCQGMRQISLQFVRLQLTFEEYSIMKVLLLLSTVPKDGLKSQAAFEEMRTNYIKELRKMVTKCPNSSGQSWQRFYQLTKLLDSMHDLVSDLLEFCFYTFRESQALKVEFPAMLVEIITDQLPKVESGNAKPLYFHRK

Row | Structure (SMILES) | outcome
10 | Cc1cc(C(C)(C)c2ccc(O)c(C)c2)ccc1O | inactive
11 | O=c1oc2ccccc2c(O)c1C(CC(O)c1ccc(-c2ccc(Br)cc2)cc1)c1ccccc1 (centres undefined) | inactive
12 | Clc1cccc(Cl)c1 | inactive
13 | CCOP(=O)(OCC)OC(=CCl)c1ccc(Cl)cc1Cl | inactive
14 | CC(C=O)Cc1ccc2c(c1)OCO2 (centres undefined) | inactive

target: Estrogen receptor beta (Homo sapiens) (UniProt Q92731); test: OT_ER_ERbERb_0480: Odyssey Thera (OT) 8-hour HEK293T Protein-Complementation Assay for Estrogen Receptor-beta/-beta Homodimer (AID 2283357);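 also: active means signal gain over DMSO baseline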
In short: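 Readout: increase in mean fluorescence intensity (nucleus for agonists; nucleus plus cytoplasm for antagonists) relative to DMSO, from a reporter-fragment complementation of human ER-beta LBD homodimer in HEK293T cells dosed 8 hours.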

Chain of Estrogen receptor beta (Homo sapiens) (Q92731 whole entry, looked up, the tested form may be a part): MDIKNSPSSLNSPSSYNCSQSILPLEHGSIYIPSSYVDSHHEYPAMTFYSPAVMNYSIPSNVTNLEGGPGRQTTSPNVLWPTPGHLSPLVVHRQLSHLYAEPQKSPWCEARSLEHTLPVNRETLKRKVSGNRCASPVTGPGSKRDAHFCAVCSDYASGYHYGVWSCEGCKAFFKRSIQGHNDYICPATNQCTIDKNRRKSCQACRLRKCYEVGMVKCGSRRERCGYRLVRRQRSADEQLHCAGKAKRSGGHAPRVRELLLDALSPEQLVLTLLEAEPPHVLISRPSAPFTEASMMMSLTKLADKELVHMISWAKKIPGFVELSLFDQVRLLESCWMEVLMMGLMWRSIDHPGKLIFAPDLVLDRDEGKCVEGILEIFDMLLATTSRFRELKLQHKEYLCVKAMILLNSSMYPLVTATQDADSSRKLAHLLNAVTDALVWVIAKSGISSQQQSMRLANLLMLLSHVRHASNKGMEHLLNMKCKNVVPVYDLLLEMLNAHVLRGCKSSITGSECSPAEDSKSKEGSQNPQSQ

Row | Structure (SMILES) | outcome | AC50
15 | CN(N=O)C(N)=O | inactive | 
16 | Cc1cc(C)cc(C)c1 | inactive | 
17 | O=C(CBr)c1ccc(O)cc1 | inactive | 
18 | COCCl | inactive | 
19 | Nc1ncn[nH]1 | inactive | 
20 | Clc1cccc(Cl)c1 | inactive | 
21 | CCOP(=S)(OCC)O/N=C(\C#N)c1ccccc1 |  | 26.9 µM (active)
22 | O=[N+]([O-])c1ccccc1O | inactive | 
23 | Nc1ccc(N)cc1 | inactive | 
24 | Oc1cc(Cl)c(Cl)cc1Cl |  | 43.8 µM (active)
25 | Cc1cc(Cl)ccc1O |  | 66.5 µM (active)
26 | Oc1c(Cl)cc(Cl)cc1Cl | inactive | 
27 | CCC[CH2][Sn]([CH2]CCC)([CH2]CCC)[CH2]CCC | inactive | 
28 | COc1nn(C(=O)NS(=O)(=O)c2ccccc2OC(F)(F)F)c(=O)n1C | inactive | 
29 | CC(C)(C)c1ccccc1O |  | 50 µM (active)
30 | C=CC(Cl)CCl (centres undefined) | inactive | 
31 | COC(=O)Nc1cccc(OC(=O)Nc2cccc(C)c2)c1 | inactive | 
32 | CC1(C)[C@H](C(=O)O[C@H](C#N)c2cccc(Oc3ccccc3)c2)[C@@H]1/C=C(\Cl)C(F)(F)F | inactive | 
33 | Cc1cc(Cl)ccc1OCCCC(=O)O | inactive | 
34 | O=C(N[C@H]1CN2CCC1CC2)c1ccc2c(c1)OCCO2 | inactive | 

target: human Peroxisome Proliferator-activated Receptor alpha (PPARa), PPARA (gene 5465) (UniProt Q07869); test: NVS_NR_hPPARa: NovaScreen (NVS) Nuclear Receptor Binding Assay for human Peroxisome Proliferator-activated Receptor alpha (PPARa) (AID 2283359);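 also: activity means loss of TR-FRET signal versus DMSO baseline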
In short: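 Cell-free binding assay with extracted human protein, read by TR-FRET 1 h after chemical dosing. Loss of signal relative to DMSO baseline indicates binding. Primary screen used duplicate single concentration (25 uM); actives followed up in concentration series.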

Chain of human Peroxisome Proliferator-activated Receptor alpha (PPARa), PPARA (gene 5465) (Q07869 whole entry, looked up): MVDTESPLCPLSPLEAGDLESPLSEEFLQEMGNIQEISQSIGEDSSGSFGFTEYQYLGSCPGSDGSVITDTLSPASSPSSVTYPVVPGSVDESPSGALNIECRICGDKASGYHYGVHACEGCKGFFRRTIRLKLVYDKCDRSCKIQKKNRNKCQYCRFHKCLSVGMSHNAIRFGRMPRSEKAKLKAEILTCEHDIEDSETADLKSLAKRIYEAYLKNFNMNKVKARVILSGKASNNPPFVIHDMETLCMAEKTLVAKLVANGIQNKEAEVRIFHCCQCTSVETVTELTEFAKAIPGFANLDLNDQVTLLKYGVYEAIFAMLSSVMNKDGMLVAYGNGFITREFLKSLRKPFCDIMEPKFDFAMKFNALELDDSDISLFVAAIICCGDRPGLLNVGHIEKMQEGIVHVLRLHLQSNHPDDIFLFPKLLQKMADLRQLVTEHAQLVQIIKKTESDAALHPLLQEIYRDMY

Row | Structure (SMILES) | AC50 | outcome
35 | CCCCCCCCCCCCc1cccc(S(=O)(=O)O)c1 | 9.25 µM (active) | 
36 | Oc1cc(Cl)c(Cl)cc1Cl |  | inactive
37 | Cc1cc(Cl)ccc1O |  | inactive
38 | CCCCCCCCCCCCOS(=O)(=O)O | 15.8 µM (active) and 8.71 µM (active) | 
39 | CC(C)(C)c1ccccc1O |  | inactive
